The values below come from ChEMBL document CHEMBL4513160, “CO-ADD screening of MMV (CH) - Small Polar Library”.

Out of some 21,000 compounds screened, fewer than 10 showed an effect of 50% or more. Only a sample is shown. Results with a measured potency or affinity are listed apart.

The assay relates to Acinetobacter baumannii. Particulars: Concentration 300 ug.mL-1; ASSAY_TEST Inhibition of Bacterial Growth; detection method Absorption (OD600); MEDIA CAMHB; plate type 384well; NBS; CORNING #3640; time 18 hr.
Regarding `CC(C)Oc1ncc(C(=O)N2CCC(O)CC2)cc1Cl`, the Inhibition is on record as 1.14%.
On to `C[C@H](N)c1cccc(OCCN(C)C)c1`, for which the Inhibition was determined as 5.56%.
For the compound `C[C@@H]1CN(CCC(=O)NC2CCCC2)CC[C@]1(C)O`, the Inhibition is 3.95%.
With `O=S(=O)(CCN1CCN(c2nccs2)CC1)C(F)(F)F`, the Inhibition is given as 11.95%.
The result for `CS(=O)(=O)C[C@H]1CCCN1` reads 4.73%; that for `CN(C(=O)c1ccc2c(c1)NC(=O)CS2)C1CCCC1`, 10.76%; that for `CN(C(=O)CCn1cccn1)C1CCS(=O)(=O)C1` (configuration not stated), 0.97%.
The same measure for `NCCNS(=O)(=O)c1ccc(F)cc1C(F)(F)F`: 9.19%; for `CCn1cc(Br)c(C(C)=O)n1`: 15.72%; for `CCc1nccn1CCNC(=O)Cc1nonc1C`: 6.19%.
The result for `O=C(Nc1ncccc1O)c1cnns1` reads 5.13%; that for `CN(C)CC[C@H](O)c1cccs1`, 11.43%.
As for `Cc1occc1C(=O)N1CCC(NC(=O)C2CC2)CC1`, the Inhibition amounted to 4.82%.
`CC(=O)c1cccc(COC(=O)c2cccnc2)c1`: the Inhibition came to 12%.
On to `CC(C)c1noc(CN(C)C(=O)C2=NNC(=O)CC2)n1`, for which the Inhibition is -1.48%.
The same measure for `CSCC(=O)N1CCN(S(=O)(=O)N2CCOCC2)CC1`: -0.38%.
Consider `CCSc1nccc(N)n1`, for which the Inhibition stood at 18.01%.
For the compound `CS(=O)(=O)NCCc1nc2c(s1)CCCC2`, the Inhibition is recorded as 6.5%.
Turning to `CNC(=O)c1cccc(NCc2cccnc2)n1`, the Inhibition worked out at 1.67%.
Turning to `CCN(C(=O)C(C)O)C1CCCCC1` (configuration not stated), the Inhibition is listed as 7.15%.
The result for `CN(Cc1ccc(Oc2ccccc2)cc1)C(=O)CN` reads 13.35%.
The same measure for `Cn1cc(S(=O)(=O)NCc2ccco2)cn1`: -0.88%.
On to `O=C1CCCc2sccc2N1`, for which the Inhibition came to 14.86%.
For the compound `CCCS(=O)(=O)N1C[C@@H](CN(C)CCO)[C@@H](CO)C1`, the Inhibition is recorded as 1.24%.
Regarding `CNC(=O)c1ccc(CNC(=O)c2ccoc2C)cc1`, the Inhibition is given as 5.87%.
For `COc1ccc(NC2CC(=O)N(C)C2=O)cc1OC` (configuration not stated), the Inhibition is 5.58%.
As for `CCN1CCCC1CNC(=O)c1csc(NC(C)=O)n1` (configuration not stated), the Inhibition is listed as -0.07%.
In the case of `NCC(=O)NCCN1CCCCC1`, the Inhibition is 9.69%.
On to `CCn1nnnc1NCc1sccc1C`, for which the Inhibition turned out to be 11.07%.
`CCOc1ncccc1C(=O)OC(C)C(=O)NC1CC1` (configuration not stated): the Inhibition was found to be 0.66%.
Turning to `O=C(Nc1cccc(Cl)c1Cl)C1CCS(=O)(=O)C1` (configuration not stated), the Inhibition is -2.85%.
Regarding `CC(=O)c1cc[nH]c(=O)c1`, the Inhibition is 3.77%.
As to `O=C(CNC1CC1)NC[C@H]1CCc2ccccc2O1`, the Inhibition is recorded as 0.42%.
The same measure for `Cc1ccc(CN(C)CC(=O)NCCC#N)o1`: 4.14%; for `COc1ccc(CC(=O)NCC(C)C)c(OC)c1`: 9.02%; for `CCCn1nnnc1CSCc1ccccn1`: 1.73%.
For `CCCOc1ccc2c(c1)CCN(C(=O)C(C)N)C2` (configuration not stated), the Inhibition is 14.38%.

What is called Inhibition is the change of the read-out against control, counted positive when it falls.
